Assay outcomes deposited in PubChem by Buhrlage Lab, Dana-Farber Cancer Institute and Novartis Institutes for BioMedical Research (Cambridge, Mass).
Compounds with a hit are over-represented: about 5% of the library has one in this group of screens.
USP7 block: inhibitors of human USP7 deubiquitinase; purified USP7, Ub-rhodamine cleavage fluorescence; hit rate 0.3% among 47,000; inhibition, % at 20 µM; AID 1645854, 2021; Ubiquitin carboxyl-terminal hydrolase 7 (Homo sapiens), Q93009
UCHL1 inh: inhibitors of human UCHL1 deubiquitinase; AID 1645859, 2021; hit rate 0.2% among 47,000; purified UCHL1, Ub-rhodamine cleavage fluorescence; inhibition, % at 20 µM; Ubiquitin carboxyl-terminal hydrolase isozyme L1 (Homo sapiens), P09936
USP10 block: inhibitors of human USP10 deubiquitinase; hit rate 1.1% among 47,000; purified USP10, Ub-rhodamine fluorescence, 60 min; Ubiquitin carboxyl-terminal hydrolase 10 (Homo sapiens), Q14694; AID 1645856, 2021; inhibition, % at 20 µM
USP8 block: inhibitors of human USP8 deubiquitinase. Ubiquitin carboxyl-terminal hydrolase 8 (Homo sapiens), P40818. purified USP8, Ub-rhodamine cleavage fluorescence, 30 min. inhibition, % at 20 µM. hit rate 4.2% among 47,000. AID 1645853, 2021
Numbers without * were called inactive. Rule as the data show it: active = inhibition above about 30%; inactive = the rest.

SMILES | USP7 block | UCHL1 inh | USP10 block | USP8 block
N#Cc1ccc(C(=O)Nc2ccccc2Cc2ccccc2)cc1 | -11.6 | 1.7 | 7.6 | -98.5
Cc1cc(C(=O)N2CCOCC2)c(C)n1-c1ccc(O)cc1 | -6.3 | 19.6 | 10.3 | 94.4*
Cc1ccc(CNC(=O)Cn2c(=O)n(C(C)C)c(=O)c3nscc32)cc1 | 2.4 | 2.6 | 2.9 | 23.4
Cc1c(CC(=O)N2CCN(c3ccc(Cl)cc3)CC2)c(=O)oc2cc(O)c(Cl)cc12 | 2.0 | -3.0 | 5.6 | 41.4*
Cc1cc(O)c(C)c(O)c1C=O | 3.1 | 0.9 | 2.6 | 8.6
Cc1ccc(CS(=O)(=O)c2cn(CC(=O)NCc3ccco3)c3ccccc23)cc1 | -15.9 | 0.3 | 3.2 | 34.0*
Cc1cc(Cl)ccc1NC(=O)COC(=O)c1n[nH]c2ccccc12 | -12.0 | -4.5 | -6.6 | 31.0*
COc1ccc(C(=O)/C=C\c2cn(-c3ccccc3)nc2-c2cccs2)cc1 | 13.1 | 3.1 | 1.4 | 2.3
CC(=O)Nc1nc2n(n1)C(c1ccccc1)CC(=O)N2 (centres undefined) | 0.7 | -1.1 | 4.6 | 3.0
COc1ccccc1CNC(=O)Cn1cnc2c(-c3ccccc3)csc2c1=O | 14.8 | 5.0 | 40.4* | 69.7*
Cc1c(C(=O)OCC(=O)Nc2ccc3c(c2)OCO3)oc2ccc(Br)cc12 | 2.8 | 0.0 | 34.8* | -25.6
O=C(Cn1ccc2ccc(N3CCOCC3)nc21)NCc1cccc(F)c1 | -135.3 | -68.4 | -0.1 | -249.9
Cn1c(=O)c(-c2ccc(C(=O)NCc3cccc(Cl)c3)cc2)nc2cccnc21 | 5.0 | 5.1 | 10.8 | 43.3*
COc1ccc(-c2ncc3c(n2)CCN(C(=O)c2ccccc2OC)C3)cc1 | -30.8 | -2.8 | -4.8 | -9.8
CC(OC(=O)c1ccc(N2CCCC2=O)cc1)C(=O)Nc1ccc2c(c1)OCCO2 (centres undefined) | 0.9 | -1.5 | 4.7 | 12.5
COc1ccc(S(=O)(=O)c2nnn(-c3cccc(F)c3)c2C)cc1 | -7.2 | -2.5 | 0.0 | -13.9
CCc1ccc(C(CC(=O)Nc2ccc3c(c2)OCO3)NC(=O)C(F)(F)F)cc1 (centres undefined) | 11.0 | 0.3 | 6.1 | 36.6*
Cc1ccc(S(=O)(=O)Nc2ccc3[nH]cc(Cl)c3c2)cc1 | 13.9 | 6.7 | 8.9 | 41.7*
Cn1c(NC(=O)c2ccc(Cl)cc2)c(-c2ccccn2)c(=O)c2ccccc21 | 1.3 | -0.5 | -9.4 | 42.7*
CC(=O)c1ccccc1NC(=O)COc1ncnc2scc(-c3ccc(F)cc3)c12 | -10.9 | -6.9 | -8.2 | -5.6
COc1ccc(-c2cc(C(=O)Nc3ccc4c(c3)OCO4)c3ccccc3n2)cc1 | 3.6 | -1.7 | 0.3 | 5.9
O=C(COc1ccc(Cl)cc1)Nc1ccc(S(=O)(=O)Nc2ccccc2)cc1 | 3.8 | 3.4 | 26.0 | 8.5
Cc1cccc(CC(=O)NCC(=O)N2CCC3(CC2)NCCc2[nH]cnc23)c1 | -2.6 | -2.2 | -4.8 | 4.4
CC(C)CN1C[C@H]2CCN(C(=O)NCCc3ccccc3)CC[C@H]2S1(=O)=O | -1.0 | 1.3 | 1.0 | -59.3
CCOC(=O)c1noc2nc(C)nc(NCC3CCN(Cc4ccc(C)cc4)CC3)c12 | -6.3 | -6.0 | -8.4 | -9.3
SMILES | USP7 block | UCHL1 inh | USP10 block | USP8 block
O=C(Cn1c(COc2ccccc2)nc2ccccc21)Nc1cc(Cl)cc(Cl)c1 | 20.7 | 7.6 | 15.9 | 73.4*
Cn1c(=O)c(N2CCN(C(=O)c3ccccc3F)CC2)nc2ccccc21 | -6.3 | -0.1 | 0.2 | -5.9
CCN1C[C@H]2CCN(C(=O)Nc3cccc(Cl)c3)CC[C@H]2S1(=O)=O | 2.1 | 1.9 | -0.8 | 20.7
Cc1cccc(C(=O)NCC(c2ccco2)N2CCCC2)c1 (centres undefined) | 1.8 | 1.7 | -1.8 | 2.0
Cc1nn(C)cc1C(C)NC(=O)c1cc2c(s1)CN(C1CC1)C2 (centres undefined) | -4.4 | 0.6 | -5.2 | 30.6*
Cc1ccc(-n2cc(C(=O)NCc3ccccn3)nn2)cc1C | 4.6 | 5.2 | 2.9 | 14.9
Cc1ccc(NC(=O)Cn2cc(S(=O)(=O)c3ccccc3)c(=O)c3ccc(C)nc32)cc1 | -5.6 | -15.0 | -7.2 | 40.6*
O=C(NCc1cccnc1)c1c[nH]c2ccc(S(=O)(=O)Nc3cccc(C(F)(F)F)c3)cc2c1=O | -13.2 | 1.8 | 9.7 | -118.3
CCC(=O)N1CCc2c(nc(NCc3ccc(OC)cc3)n(C)c2=O)C1 | 1.3 | 1.8 | 0.0 | 10.5
CCS(=O)(=O)N1C[C@H](OCc2ccccn2)[C@H]2COC[C@H]21 | 2.4 | 0.7 | 2.3 | -40.9
O=C(O)c1ccccc1C(=O)Nc1ccc(SC(C(=O)Nc2ccccc2Cl)c2ccccc2)cc1 (centres undefined) | -2.1 | 3.7 | 49.3* | -1.3
Cn1c(=O)[nH]c(=O)c2c1nc(N1CCc3ccccc3C1)n2CCSc1nnnn1-c1ccccc1 | -2.2 | -3.7 | 18.9 | 86.5*
Cc1ccccc1-c1nnc2sc(COc3ccc(Cl)cc3)nn12 | 8.1 | 4.9 | 26.4 | 30.9*
CCCCCCC(C)/C=C(C)/C=C/C(=O)N[C@H]1CC2(O[C@H]1O)[C@@H]1O[C@@H]1C(=O)[C@@H]1O[C@@H]12 (some centres undefined) | 13.5 | 3.8 | -4.9 | -8.7
Cc1ccc(-c2n[nH]c3c2C(c2ccccc2F)N(c2ccccc2)C3=O)cc1 (centres undefined) | 11.7 | -0.8 | 26.5 | 70.7*
Cc1ccc(CNC(=O)Cn2c(=O)cc(-c3nc(C)no3)c3ccccc32)cc1 | 2.3 | 0.8 | 3.9 | 6.3
COc1ccc(NC(=O)CCN2C(=O)[C@@H]3Cc4ccccc4CN3C2=O)cc1 | -4.4 | -4.1 | 1.3 | -21.5
COc1ccc(C2(N3CCC4(CC3)OCCO4)C(=O)c3ccccc3C2=O)cc1 | -20.8 | 3.7 | 1.1 | 18.2
CC(=O)c1cccc(NC(=O)COC(=O)c2sc3cc(F)ccc3c2Cl)c1 | 9.7 | 4.9 | 30.8* | 26.3
COc1cc2c(cc1OC)-c1cc(-c3cc(OC)c(OC)c(OC)c3)cn1CC2 | 3.5 | 0.1 | -3.5 | 35.9*
Cc1ccc2nc(NC(=O)/C=C/c3ccc4c(c3)OCO4)sc2c1 | 16.4 | 2.9 | 20.0 | 36.2*
COc1ccc(OCC(=O)Nc2cc(F)c3nc(N4CCOCC4)ccc3c2)cc1 | 4.1 | 0.3 | -7.4 | 6.1
Cc1sc2ncnc(OCC(=O)c3ccc(NC(=O)CC(C)C)cc3)c2c1C | -6.5 | 3.6 | 4.1 | 30.3*
CCCn1c(NC(=O)Cc2ccc(OC)c(OC)c2)nc2ccccc21 | -0.5 | 1.7 | -2.3 | 64.3*
Nc1nn(-c2ccccc2)cc1-c1cccs1 | -13.8 | -3.7 | -7.1 | 35.9*
CCc1ccccc1NC(=O)CN(C)c1ncccc1C#N | -1.7 | -3.2 | -3.8 | -0.6
